This passage reports composite z-score and z-score results from PubChem BioAssay.

Experiment [1] in a line: compounds binding Alexa647 anti-His antibody – biochemical, small-molecule microarray, 635 nm fluorescence, artefact control for SMM control protein annotation, primary screen (AID 1128).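 Note: score merges feature fluorescence with signal-to-noise for each printed compound spot.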 The following applies: higher = more signal.
In experiment [2] the test system is Human papillomavirus type 1a E7 protein (residues 1-88). Put plainly: HPV1a E7 small-molecule binders, primary screen, biochemical, small-molecule microarray, residues 1-88, 635 nm (AID 1129). The following applies: small-molecule microarray binding, fluorescence 635 nm; higher = more signal.
The target in experiment [3] is Focal adhesion kinase 1 (Homo sapiens) (UniProt Q05397). Put plainly: PTK2 protein binding on printed compound slides – biochemical, small-molecule microarray, 635/667 nm fluorescence, BSA, DTT, primary screen (AID 1130).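 Note: composite of spot emission at 667 nm and signal to noise over triplicate slides.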 As to conditions: 635 nm fluorescence, higher = more signal.
Experiment [4] deals with Fibrinogen (Alexa647-labelled). Kind of experiment: Alexa647-fibrinogen binding to printed small molecules – biochemical, small-molecule microarray, 635/667 nm fluorescence, artefact control for SMM control-protein annotation, profiling panel (AID 1131).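 Note: z-score merges 667 nm fluorescence with per-spot signal-to-noise over triplicate slides.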 As to conditions: fibrinogen-A647 binding fluorescence, higher = more signal.
Experiment [5] has as its target Follistatin (Homo sapiens) (UniProt P19883). Put plainly: FST protein binding to printed compounds – biochemical, small-molecule microarray, 635/667 nm fluorescence, primary screen (AID 1132). The following applies: 635 nm fluorescence, higher = more signal.
Experiment [6] has as its target Fibroblast growth factor 2 (Homo sapiens) (UniProt P09038). Kind of experiment: basic fibroblast growth factor binding to printed compounds – biochemical, small-molecule microarray, 635/667 nm fluorescence, primary screen (AID 1133). As to conditions: FGF2, fluorescence 635/667, higher = more signal.
The nature of experiment [7]: JC-1 mitochondrial potential readout, lung cancer cells – cell-based, A549, JC-1 fluorescence, basal, 24 h, 100 nL, profiling panel (AID 1138).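 Note: A549 lung adenocarcinoma cells under basal conditions with no added stimulus; test concentration not given here.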 The following applies: higher = more signal.
Experiment [8] concerns Lefty1. Put plainly: Lefty1 protein binding to printed compounds – biochemical, small-molecule microarray, 635/667 nm fluorescence, primary screen (AID 1139). As to conditions: fluorescence 635/667, higher = more signal.
The test system of experiment [9] is wheat germ agglutinin (Triticum aestivum), Alexa647-labelled. Put plainly: Alexa647-WGA lectin binding to printed small molecules – biochemical, small-molecule microarray, 635/667 nm fluorescence, artefact control for SMM control-protein annotation, profiling panel (AID 1140).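 Note: score merges 667 nm feature emission with signal to noise over triplicate slides.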 As to conditions: WGA-A647 binding, 635 nm fluorescence, higher = more signal.
Experiment [10] addresses Luciferin 4-monooxygenase (Photinus pyralis) (UniProt P08659). Put plainly: inhibition of purified Photinus pyralis luciferase – biochemical, luminescence, purified enzyme, 2006 set, primary screen (AID 1141).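 Note: cell-free assay with purified firefly luciferase at 100 ng per well in PBS; test concentration not given here.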 As to conditions: purified firefly luciferase, SteadyGlo luminescence, 30 min; higher = more signal, called active from +8 up or from −8 down.
Experiment [11] relates to Wnt5a (protein binding on small-molecule microarray). Kind of experiment: small molecules binding Wnt5a protein – biophysical, small-molecule microarray, 635/667 nm fluorescence, primary screen (AID 1142).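 Note: fluorescence read at 667 nm with signal to noise per printed feature.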 The following applies: 635 nm fluorescence, higher = more signal.
Experiment [12] is described as follows: ATP-based viability of Huh7 replicon cells – cell-based, CellTiter-Glo luminescence, basal, 48 h, cytotoxicity control for HCV replication inhibitor project, primary screen (AID 1143).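 Note: Huh7 hepatoma cells carrying a hepatitis C replication reporter with no stimulus; test concentration not given here.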 As to conditions: higher = more signal, called active from +8 up or from −8 down. Background: Replicon systems follow genome replication, usually without infectious particles.

A short description of experiment [13]: Pseudomonas biofilm growth suppression – PAO1 strain, BacTiter-Glo luminescence, LB-PBS, primary screen (AID 1144). The following applies: P. aeruginosa PAO1 biofilm, 12 h, higher = more signal.
Experiment [14] can be described thus: basal CRE-LacZ reporter activity in PC12 – cell-based, unstimulated, primary screen (AID 1145). As to conditions: no forskolin, luminescence, 4.5 h, higher = more signal, called active from +8 up or from −8 down.
A short description of experiment [15]: forskolin-driven CRE-LacZ activity in PC12 – cell-based, CRE-LacZ reporter, forskolin-stimulated, primary screen (AID 1146).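 Note: PC12 cells with 6xCRE LacZ reporter stimulated by forskolin 10 µM; beta-galactosidase reporter signal reflecting CREB driven transcription.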 As to conditions: luminescence, 4.5 h, higher = more signal, called active from +8 up or from −8 down.
Experiment [16] has as its target Streptavidin (Streptomyces avidinii) (UniProt P22629). Put plainly: compounds binding control protein streptavidin – biophysical, small-molecule microarray, 635/667 nm fluorescence, artefact control for SMM compound annotation, primary screen (AID 1147).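 Note: signal reflects streptavidin binding to arrayed compounds as a control protein.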 The following applies: higher = more signal.
Experiment [17] can be described thus: probe aInhba binding on compound microarray – biochemical, small-molecule microarray, 635/667 nm fluorescence, primary screen (AID 1148).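 Note: score merges 667nm spot fluorescence with signal-to-noise for antibody binding to printed compounds.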 As to conditions: higher = more signal.
Experiment [18] deals with Torsin-1A (Homo sapiens) (UniProt O14656). Put plainly: TOR1A wild-type binding on microarray – cell lysate, small-molecule microarray, lysate, 635/667 nm, primary screen (AID 1149). The following applies: COS7 hTOR1A-WT lysate, 635 nm fluorescence, higher = more signal.
Experiment [19] has the same target. Put plainly: torsin A mutant lysate binding on microarrays – cell lysate, small-molecule microarray, COS7 lysate, 635/667 nm fluorescence, primary screen (AID 1150).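 Note: score pools 667 nm emission and signal to noise measuring lysate protein binding.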 As to conditions: COS7 hTOR1A mutant lysate, 635 nm fluorescence, higher = more signal.
Experiment [20] relates to Sonic hedgehog protein (Shh). Put plainly: Sonic hedgehog microarray binding compounds – biochemical, small-molecule microarray, 635/667 nm fluorescence, primary screen (AID 1151).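 Note: Shh protein binding to compounds spotted on small-molecule microarray slides; score combines spot fluorescence intensity with signal-to-noise across triplicate slides.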 As to conditions: 635 nm fluorescence, higher = more signal.

Activity calls are given as the source filed them. Unless noted, the rule behind the calls is not given here.

Focal adhesion kinase 1 (Homo sapiens), sequence (Q05397 whole entry, looked up): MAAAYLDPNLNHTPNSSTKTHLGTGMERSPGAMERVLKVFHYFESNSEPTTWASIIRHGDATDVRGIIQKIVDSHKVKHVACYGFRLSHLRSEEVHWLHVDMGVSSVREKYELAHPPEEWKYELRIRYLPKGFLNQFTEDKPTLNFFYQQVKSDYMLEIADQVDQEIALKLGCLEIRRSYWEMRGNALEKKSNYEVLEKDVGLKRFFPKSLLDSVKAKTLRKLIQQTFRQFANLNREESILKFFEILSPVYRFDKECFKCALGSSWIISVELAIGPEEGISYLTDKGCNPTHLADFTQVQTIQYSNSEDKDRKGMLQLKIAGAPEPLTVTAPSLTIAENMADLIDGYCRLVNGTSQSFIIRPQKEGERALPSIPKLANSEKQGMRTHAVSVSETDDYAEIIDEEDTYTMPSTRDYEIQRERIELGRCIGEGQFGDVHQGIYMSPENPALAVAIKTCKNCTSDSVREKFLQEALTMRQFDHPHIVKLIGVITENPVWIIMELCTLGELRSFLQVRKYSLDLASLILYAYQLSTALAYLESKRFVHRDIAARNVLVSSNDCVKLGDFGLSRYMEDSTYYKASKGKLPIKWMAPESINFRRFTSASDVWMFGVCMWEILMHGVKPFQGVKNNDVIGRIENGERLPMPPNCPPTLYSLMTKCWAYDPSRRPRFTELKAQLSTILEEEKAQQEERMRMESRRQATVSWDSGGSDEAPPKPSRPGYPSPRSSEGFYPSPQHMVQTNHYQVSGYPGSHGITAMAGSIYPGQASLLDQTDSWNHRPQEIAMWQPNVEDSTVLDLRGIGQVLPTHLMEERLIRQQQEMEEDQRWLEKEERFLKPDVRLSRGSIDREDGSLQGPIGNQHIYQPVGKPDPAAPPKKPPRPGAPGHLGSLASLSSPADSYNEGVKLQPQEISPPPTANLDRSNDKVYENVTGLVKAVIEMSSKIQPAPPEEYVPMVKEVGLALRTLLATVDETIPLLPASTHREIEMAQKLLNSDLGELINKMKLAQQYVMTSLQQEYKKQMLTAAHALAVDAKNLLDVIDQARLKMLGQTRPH
Torsin-1A (Homo sapiens), sequence (O14656 whole entry, looked up): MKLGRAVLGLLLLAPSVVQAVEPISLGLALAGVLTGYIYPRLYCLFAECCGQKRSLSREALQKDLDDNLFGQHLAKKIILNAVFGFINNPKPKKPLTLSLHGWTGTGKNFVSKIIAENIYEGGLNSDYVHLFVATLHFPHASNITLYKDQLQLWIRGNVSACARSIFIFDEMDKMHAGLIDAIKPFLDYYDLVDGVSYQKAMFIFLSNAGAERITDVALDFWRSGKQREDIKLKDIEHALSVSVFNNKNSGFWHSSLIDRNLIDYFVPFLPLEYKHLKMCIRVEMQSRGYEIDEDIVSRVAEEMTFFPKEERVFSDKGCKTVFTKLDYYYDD
Fibroblast growth factor 2 (Homo sapiens), sequence (P09038 whole entry, looked up): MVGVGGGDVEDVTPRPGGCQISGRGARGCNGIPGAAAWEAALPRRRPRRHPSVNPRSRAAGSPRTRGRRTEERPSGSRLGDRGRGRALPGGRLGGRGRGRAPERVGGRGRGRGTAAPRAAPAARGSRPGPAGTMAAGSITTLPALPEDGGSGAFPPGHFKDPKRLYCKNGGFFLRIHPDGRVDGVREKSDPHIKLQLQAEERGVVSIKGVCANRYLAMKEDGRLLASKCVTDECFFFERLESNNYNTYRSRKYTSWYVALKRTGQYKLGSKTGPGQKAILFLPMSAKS
Luciferin 4-monooxygenase (Photinus pyralis), sequence (P08659 whole entry, looked up): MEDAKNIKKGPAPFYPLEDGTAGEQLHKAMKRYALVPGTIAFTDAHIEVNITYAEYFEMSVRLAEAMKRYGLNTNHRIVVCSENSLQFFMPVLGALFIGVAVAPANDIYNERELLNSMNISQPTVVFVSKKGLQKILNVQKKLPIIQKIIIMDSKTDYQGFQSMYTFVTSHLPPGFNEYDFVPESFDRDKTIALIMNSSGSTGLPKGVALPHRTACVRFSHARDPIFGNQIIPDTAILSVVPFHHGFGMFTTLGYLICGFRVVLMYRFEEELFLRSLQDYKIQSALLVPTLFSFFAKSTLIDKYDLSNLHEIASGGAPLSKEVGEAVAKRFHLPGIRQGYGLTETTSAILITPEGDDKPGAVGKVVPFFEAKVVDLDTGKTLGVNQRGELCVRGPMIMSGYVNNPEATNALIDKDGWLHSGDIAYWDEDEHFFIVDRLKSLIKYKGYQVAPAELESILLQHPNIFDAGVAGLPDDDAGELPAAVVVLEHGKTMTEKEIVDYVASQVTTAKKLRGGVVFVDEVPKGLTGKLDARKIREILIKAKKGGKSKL
Follistatin (Homo sapiens), sequence (P19883 whole entry, looked up): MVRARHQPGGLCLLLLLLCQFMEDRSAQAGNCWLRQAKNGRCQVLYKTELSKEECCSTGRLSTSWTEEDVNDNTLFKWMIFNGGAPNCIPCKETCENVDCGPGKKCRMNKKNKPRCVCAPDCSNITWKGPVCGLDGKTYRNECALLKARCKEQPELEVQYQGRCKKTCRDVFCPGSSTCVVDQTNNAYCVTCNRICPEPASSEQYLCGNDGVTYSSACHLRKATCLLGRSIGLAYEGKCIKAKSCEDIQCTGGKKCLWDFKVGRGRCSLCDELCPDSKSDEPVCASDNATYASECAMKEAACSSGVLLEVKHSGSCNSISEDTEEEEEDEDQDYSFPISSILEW
Streptavidin (Streptomyces avidinii), sequence (P22629 whole entry, looked up): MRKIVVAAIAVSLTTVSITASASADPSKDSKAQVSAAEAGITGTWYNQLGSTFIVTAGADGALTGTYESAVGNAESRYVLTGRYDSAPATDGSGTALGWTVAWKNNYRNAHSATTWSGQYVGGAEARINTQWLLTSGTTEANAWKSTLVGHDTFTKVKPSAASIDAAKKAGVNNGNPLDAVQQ

On to `COc1ccc(C(=O)Nc2cccc(CN3C(=O)[C@@]4(O[C@@H](CCn5cc(CCO)nn5)[C@H]([Si](C)(C)c5ccc(OC)cc5)[C@H]4C)c4ccccc43)c2)cc1`, for which the composite z-score in [1] was 1.38; in [2] it was 1.16; in experiment [3], 0.582; in [4] it was 0.701; in experiment [5] it was 1.35; in experiment [6], 1.51. Besides, the composite z-score in experiment [8] was determined as 1.29; in experiment [9] it was 0.701; in experiment [11] it was 0.504; in experiment [16], 0.37; in [17], 0.0184; in [18], 0.503. The composite z-score in experiment [19] turned out to be 0.347; in [20], 1.72. Besides, the z-score in [7] was -0.0548; in [10], -0.775 (inactive); in [12], -8.01 (active); in experiment [13], -0.609 (inactive); in [14], 8.36 (active); in experiment [15], -1.29 (inactive).
For `COCCOC(=O)N1C(=O)[C@@]2(c3cc(C#CCCO)ccc31)[C@H](c1ccccc1OCCO)N1[C@H](c3ccccc3)[C@H](c3ccccc3)OC(=O)[C@H]1[C@@H]2C(=O)N1CCN(c2ncccn2)CC1`, the composite z-score in experiment [1] amounted to 1.64; in experiment [2], 1.21; in [3], 0.714; in experiment [4], 0.807; in experiment [5], 1.32; in [6] it was 0.819. Moreover, the composite z-score was 1.38 in experiment [8]; 0.789 in experiment [9]; 0.544 in [11]; 1.41 in [16]; 0.262 in [17]; 0.0623 in [18]. In addition, the composite z-score in experiment [19] was 0.835; in [20], 1.37. For the same compound, the z-score in experiment [7] is -0.835; in experiment [10], -0.198 (inactive); in experiment [12], -1.01 (inactive); in experiment [13] it was 0.566 (inactive); in [14] it was -0.329 (inactive); in experiment [15], 1.99 (inactive).
Turning to `COCCOC(=O)N1C(=O)[C@@]2(c3ccccc31)[C@H](C(=O)Nc1nc3ccccc3s1)[C@H]1C(=O)O[C@H](c3ccccc3)[C@H](c3ccccc3)N1[C@@H]2c1ccc(OCCO)cc1`, the composite z-score in experiment [1] worked out at 1.8; in [2] it was 1.17; in [3], 0.462; in experiment [4] it was 0.962; in experiment [5], 1.33; in experiment [6], 0.826. Further, the composite z-score was determined as 1.33 in experiment [8]; 0.992 in experiment [9]; 0.931 in [11]; 0.82 in experiment [16]; 0.038 in experiment [17]; 0.488 in experiment [18]. Also, the figures for the composite z-score in experiment [19] and in [20] were 1.25 and 1.12, respectively. In addition, the z-score in [7] is -2.32; in experiment [10] it was -2.11 (inactive); in experiment [12], -2.34 (inactive); in [13], -0.706 (inactive); in experiment [14] it was -0.878 (inactive); in experiment [15] it was -0.523 (inactive).
Regarding `C=CC[C@@]1(C(=O)O)N=C(c2ccc(OCCCO)cc2)O[C@@H]1c1ccccc1N=[N+]=[N-]`, the composite z-score in experiment [1] is 1.06; in experiment [2], 0.811; in experiment [3] it was 0.235; in experiment [4], 0.987; in experiment [5] it was 1.1; in experiment [6], -0.168. The composite z-score was -0.504 in experiment [8]; 1.36 in experiment [9]; 0.0886 in experiment [11]; 1.11 in experiment [16]; 0.0697 in [17]; -0.115 in [18]. The values for the composite z-score in experiment [19] and in experiment [20] were 0.251 and -0.203, respectively. Also, the z-score in experiment [7] is 0.117; in experiment [10], -12.9 (active); in [12] it was -1.41 (inactive); in experiment [13], 0.651 (inactive); in experiment [14], 0.367 (inactive); in experiment [15], -0.432 (inactive).
